Measured values as given in PubChem BioAssay (EPA / NIEHS).
Inconclusive results are not listed. Activity calls are given as the source filed them. The calls were made as follows, unless noted: active = hit-call score of the fitted dose curve at least 0.9, where 1 is the maximum; inconclusive = response in the unintended direction; inactive = score below 0.9.

Columns and labels:
[1] = target: human CYP19A1, CYP19A1 (gene 1588) (UniProt P11511); experiment: NVS_ADME_hCYP19A1: NovaScreen (NVS) CYP450-related Enzyme Activity (ADME) Assay for human CYP19A1 (AID 2283098)
human CYP19A1, CYP19A1 (gene 1588), sequence (P11511 whole entry, looked up): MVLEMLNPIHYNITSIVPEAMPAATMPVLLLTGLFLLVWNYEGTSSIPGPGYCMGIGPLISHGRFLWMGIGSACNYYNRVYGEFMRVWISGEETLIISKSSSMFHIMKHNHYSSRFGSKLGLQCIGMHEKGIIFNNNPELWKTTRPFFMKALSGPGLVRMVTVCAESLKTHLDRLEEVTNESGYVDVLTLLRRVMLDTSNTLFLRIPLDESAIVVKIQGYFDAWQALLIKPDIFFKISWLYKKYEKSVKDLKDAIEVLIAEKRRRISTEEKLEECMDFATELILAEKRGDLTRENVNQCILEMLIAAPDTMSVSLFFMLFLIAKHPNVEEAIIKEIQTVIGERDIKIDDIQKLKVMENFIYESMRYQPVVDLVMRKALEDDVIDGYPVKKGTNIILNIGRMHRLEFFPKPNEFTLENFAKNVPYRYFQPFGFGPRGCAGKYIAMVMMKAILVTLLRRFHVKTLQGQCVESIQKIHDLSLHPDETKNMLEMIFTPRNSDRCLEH
How it was run: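 Cell-free enzyme assay with recombinant protein and a specific fluorogenic substrate, read by fluorescence intensity 0.5 h after dosing. Primary screen ran in duplicate at 10 uM; actives were retested in concentration series. Loss of signal versus acetonitrile baseline.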

[2] = target: human Peroxisome Proliferator-activated Receptor alpha (PPARa), PPARA (gene 5465) (UniProt Q07869); experiment: NVS_NR_hPPARa: NovaScreen (NVS) Nuclear Receptor Binding Assay for human Peroxisome Proliferator-activated Receptor alpha (PPARa) (AID 2283359);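 also: activity means loss of TR-FRET signal versus DMSO baseline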
human Peroxisome Proliferator-activated Receptor alpha (PPARa), PPARA (gene 5465), sequence (Q07869 whole entry, looked up): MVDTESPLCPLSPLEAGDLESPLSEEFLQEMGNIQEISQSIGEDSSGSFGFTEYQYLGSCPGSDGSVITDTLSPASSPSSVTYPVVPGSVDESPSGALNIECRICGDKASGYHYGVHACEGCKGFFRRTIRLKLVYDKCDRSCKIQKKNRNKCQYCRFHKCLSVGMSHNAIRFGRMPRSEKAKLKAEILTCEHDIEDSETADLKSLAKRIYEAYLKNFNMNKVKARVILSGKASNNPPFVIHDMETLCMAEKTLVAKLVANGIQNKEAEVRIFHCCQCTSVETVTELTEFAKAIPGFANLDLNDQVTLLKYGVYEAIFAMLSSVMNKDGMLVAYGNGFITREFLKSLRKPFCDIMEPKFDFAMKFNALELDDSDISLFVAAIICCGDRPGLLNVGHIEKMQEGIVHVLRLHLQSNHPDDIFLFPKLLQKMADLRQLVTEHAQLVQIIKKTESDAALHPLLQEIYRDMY
How it was run: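 Cell-free binding assay with extracted human protein, read by TR-FRET 1 h after chemical dosing. Loss of signal relative to DMSO baseline indicates binding. Primary screen used duplicate single concentration (25 uM); actives followed up in concentration series.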

[3] = target: human Thyroid Receptor Alpha (TRa), THRA (gene 7067) (UniProt P10827); experiment: NVS_NR_hTRa_Antagonist: NovaScreen (NVS) Nuclear Receptor Binding Assay for human Thyroid Receptor Alpha Antagonism (TRa) (AID 2283362);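 also: activity is loss of signal relative to DMSO baseline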
human Thyroid Receptor Alpha (TRa), THRA (gene 7067), sequence (P10827 whole entry, looked up): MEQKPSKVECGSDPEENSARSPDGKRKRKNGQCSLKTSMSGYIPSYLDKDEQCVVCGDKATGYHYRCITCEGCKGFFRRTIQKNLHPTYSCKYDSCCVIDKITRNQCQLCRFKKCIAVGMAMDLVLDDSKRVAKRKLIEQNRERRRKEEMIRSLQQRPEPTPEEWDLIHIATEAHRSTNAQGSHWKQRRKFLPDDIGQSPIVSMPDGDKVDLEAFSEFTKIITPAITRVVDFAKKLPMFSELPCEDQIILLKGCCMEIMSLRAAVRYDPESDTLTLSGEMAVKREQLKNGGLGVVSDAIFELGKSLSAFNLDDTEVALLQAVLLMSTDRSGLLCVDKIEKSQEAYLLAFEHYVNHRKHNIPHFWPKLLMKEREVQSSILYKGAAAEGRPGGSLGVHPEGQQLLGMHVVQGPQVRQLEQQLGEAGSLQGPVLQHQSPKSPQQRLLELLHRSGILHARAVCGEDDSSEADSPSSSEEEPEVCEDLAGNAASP
How it was run: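 Cell-free binding assay on extracted receptor protein, read 1 h after chemical dosing by AlphaLISA chemiluminescence; loss of signal relative to DMSO baseline marks antagonism. Primary screen ran in duplicate at 25 uM, with concentration series for actives.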

[4] = target: Peroxisome proliferator-activated receptor gamma (Homo sapiens) (UniProt P37231); experiment: OT_PPARg_PPARgSRC1_0480: Odyssey Thera (OT) 8-hour Protein-Complementation Assay for Peroxisome Proliferator-activated Receptor Gamma / SRC-1 Co-activator (AID 2283387)
Peroxisome proliferator-activated receptor gamma (Homo sapiens), sequence (P37231 whole entry, looked up, the tested form may be a part): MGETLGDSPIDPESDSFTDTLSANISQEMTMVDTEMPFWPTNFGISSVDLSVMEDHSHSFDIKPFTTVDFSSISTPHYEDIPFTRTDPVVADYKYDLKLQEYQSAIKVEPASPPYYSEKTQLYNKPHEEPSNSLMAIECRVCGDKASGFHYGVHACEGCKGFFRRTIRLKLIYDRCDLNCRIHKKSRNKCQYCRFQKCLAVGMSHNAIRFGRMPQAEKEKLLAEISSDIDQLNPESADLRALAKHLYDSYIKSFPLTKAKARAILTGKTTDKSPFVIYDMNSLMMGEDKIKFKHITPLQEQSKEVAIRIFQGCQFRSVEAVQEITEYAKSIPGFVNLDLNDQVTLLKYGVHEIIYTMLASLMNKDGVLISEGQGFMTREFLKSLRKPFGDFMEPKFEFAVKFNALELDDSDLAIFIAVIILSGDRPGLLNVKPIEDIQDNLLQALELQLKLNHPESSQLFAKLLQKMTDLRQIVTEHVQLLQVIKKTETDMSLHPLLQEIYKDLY
How it was run: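 Protein-fragment complementation in HEK293T: Venus YFP halves (residues 1-158, 159-239, mutated to IFP1/IFP2) fused to PPARg/SRC-1. 8 h exposure; N/C ratio at 488 nm; DMSO negative control.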

[5] = target: Peroxisome proliferator-activated receptor gamma (Homo sapiens) (UniProt P37231); experiment: OT_PPARg_PPARgSRC1_1440: Odyssey Thera (OT) 24-hour Protein-Complementation Assay for Peroxisome Proliferator-activated Receptor Gamma/ SRC-1 Co-activator (AID 2283388)
How it was run: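 HEK293T cells transiently transfected with PPARg and SRC-1 fused via (Gly4Ser)2 linker to split Venus YFP fragments (IFP1/IFP2) were dosed 24 h; fixed, Draq5-stained, imaged at 488/635 nm; nuclear/cytoplasmic fluorescence ratio scored versus DMSO baseline, gain-of-signal.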

[6] = ACEA_AR_antagonist_AUC_viability: ACEA Biosciences xCELLigence Real-Time Cell Analysis on Androgen Receptor Antagonism for Viability (AID 2283776);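 also: 22Rv1 human prostate cancer cells growing on impedance electrode plates; hits lower the growth signal relative to DMSO meaning cytotoxicity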
How it was run: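 22Rv1 prostate cells, continuous dosing up to 100 uM final (0.5% DMSO max), duplicate plates. Growth measured by impedance; AUC at 80 h, loss of signal vs DMSO.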

[7] = system: SERPINA7 (gene 6906); experiment: CCTE_GLTED_hTBG: CCTE's human Thyroxine-binding Globulin (TBG) Inhibition Assay, Great Lakes Toxicology and Ecology Division (GLTED) Lab (AID 2284343);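 also: active chemicals lower fluorescence versus DMSO baseline by displacing probe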
How it was run: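 hTBG + test chem, 2 h; ANSA probe displacement; fluorescence readout ex380/em475; DMSO = neg ctrl/baseline; cell-free.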

[8] = system: TTR (gene 7276); experiment: CCTE_GLTED_hTTR_0.125uM: CCTE's human Transthyretin (hTTR) Inhibition Assay, with 0.125uM TTR, Great Lakes Toxicology and Ecology Division (GLTED) Lab (AID 2284431; active = hit-call score of the fitted dose curve at least 0.9, where 1 is the maximum; inactive = score below 0.9;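 also: hits lower the fluorescence signal relative to DMSO baseline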)
How it was run: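 Cell-free displacement of the fluorescent probe ANSA from human TTR (0.125uM) after 2 h incubation with test chemical. Fluorescence read at 380 nm excitation/475 nm emission; loss of signal fitted relative to DMSO baseline.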

[9] = target: human Peripheral-type Benzodiazepine Receptor (PBR), TSPO (gene 706) (UniProt P30536); experiment: NVS_MP_hPBR: NovaScreen (NVS) Membrane Protein Assay for human Peripheral-type Benzodiazepine Receptor (PBR) (AID 2283331);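 also: hits reduce radioligand binding relative to DMSO baseline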
human Peripheral-type Benzodiazepine Receptor (PBR), TSPO (gene 706), sequence (P30536 whole entry, looked up): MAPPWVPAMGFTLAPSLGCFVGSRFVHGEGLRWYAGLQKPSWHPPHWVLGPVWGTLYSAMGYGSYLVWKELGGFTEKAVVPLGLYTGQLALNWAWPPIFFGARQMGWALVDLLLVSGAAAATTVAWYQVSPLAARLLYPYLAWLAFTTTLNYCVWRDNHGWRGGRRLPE
How it was run: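 Human colonic cell membranes were incubated with test chemical for 1 hour; radioligand binding was measured by filter-based scintillation counting. Primary screen ran in duplicate at 25 uM, with actives followed in concentration series; loss of signal versus DMSO baseline.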

[10] = target: rat Peripheral-type Benzodiazepine Receptor (PBR), Tspo (gene 24230) (UniProt P16257); experiment: NVS_MP_rPBR: NovaScreen (NVS) Membrane Protein Assay for rat Peripheral-type Benzodiazepine Receptor (PBR) (AID 2283335)
rat Peripheral-type Benzodiazepine Receptor (PBR), Tspo (gene 24230), sequence (P16257 whole entry, looked up): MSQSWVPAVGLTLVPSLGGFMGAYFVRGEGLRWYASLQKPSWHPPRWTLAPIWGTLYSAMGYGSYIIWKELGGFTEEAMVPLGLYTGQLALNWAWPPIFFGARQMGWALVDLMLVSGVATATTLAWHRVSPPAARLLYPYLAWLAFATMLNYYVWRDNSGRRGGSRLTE
How it was run: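 Rat kidney membranes; radioligand binding with displacement, filter-based scintillation counting, 1 h incubation. Primary screen in duplicate at 25 uM, actives followed in concentration series; loss of binding vs DMSO.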

[11] = target: Estrogen receptor beta (Homo sapiens) (UniProt Q92731); experiment: OT_ER_ERbERb_0480: Odyssey Thera (OT) 8-hour HEK293T Protein-Complementation Assay for Estrogen Receptor-beta/-beta Homodimer (AID 2283357);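 also: active means signal gain over DMSO baseline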
Estrogen receptor beta (Homo sapiens), sequence (Q92731 whole entry, looked up, the tested form may be a part): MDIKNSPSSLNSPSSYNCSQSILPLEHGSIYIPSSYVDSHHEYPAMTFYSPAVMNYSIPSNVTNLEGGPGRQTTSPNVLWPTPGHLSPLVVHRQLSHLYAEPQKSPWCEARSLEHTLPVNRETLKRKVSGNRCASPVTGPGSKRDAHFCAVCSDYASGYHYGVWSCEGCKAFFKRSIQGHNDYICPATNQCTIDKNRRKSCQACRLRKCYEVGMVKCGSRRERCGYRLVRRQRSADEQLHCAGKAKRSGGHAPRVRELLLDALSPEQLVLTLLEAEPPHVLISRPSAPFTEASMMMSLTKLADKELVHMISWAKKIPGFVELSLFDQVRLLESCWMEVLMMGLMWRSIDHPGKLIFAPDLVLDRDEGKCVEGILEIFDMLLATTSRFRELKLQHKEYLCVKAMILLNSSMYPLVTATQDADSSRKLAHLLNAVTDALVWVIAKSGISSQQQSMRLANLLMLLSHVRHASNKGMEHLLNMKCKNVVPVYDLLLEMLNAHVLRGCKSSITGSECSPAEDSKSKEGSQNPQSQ
How it was run: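 Readout: increase in mean fluorescence intensity (nucleus for agonists; nucleus plus cytoplasm for antagonists) relative to DMSO, from a reporter-fragment complementation of human ER-beta LBD homodimer in HEK293T cells dosed 8 hours.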

[12] = target: Estrogen receptor beta (Homo sapiens) (UniProt Q92731); experiment: OT_ER_ERbERb_1440: Odyssey Thera (OT) 24-hour HEK293T Protein-Complementation Assay for Estrogen Receptor-beta/-beta Homodimer (AID 2283380);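 also: fluorescence gain from ER beta LBD homodimer complementation read by laser scanning cytometry; scored as signal increase over DMSO baseline for both agonists and antagonists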
How it was run: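 HEK293T cells stably expressing human ER-beta LBD (aa 310-547) PCA homodimer pair, dosed 24 h; formaldehyde-fixed, Draq5-stained. Readout: increase in nuclear (agonist) or nuclear plus cytoplasmic (antagonist) fluorescence intensity versus DMSO, gain-of-signal fitting.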

[13] = target: Retinoic acid receptor RXR-alpha (Homo sapiens) (UniProt P19793); experiment: OT_NURR1_NURR1RXRa_0480: Odyssey Thera (OT) 8-hour HEK293T Protein Complementation Assay for Nurr1/retinoid X receptor (RXR) (AID 2283385)
Retinoic acid receptor RXR-alpha (Homo sapiens), sequence (P19793 whole entry, looked up, the tested form may be a part): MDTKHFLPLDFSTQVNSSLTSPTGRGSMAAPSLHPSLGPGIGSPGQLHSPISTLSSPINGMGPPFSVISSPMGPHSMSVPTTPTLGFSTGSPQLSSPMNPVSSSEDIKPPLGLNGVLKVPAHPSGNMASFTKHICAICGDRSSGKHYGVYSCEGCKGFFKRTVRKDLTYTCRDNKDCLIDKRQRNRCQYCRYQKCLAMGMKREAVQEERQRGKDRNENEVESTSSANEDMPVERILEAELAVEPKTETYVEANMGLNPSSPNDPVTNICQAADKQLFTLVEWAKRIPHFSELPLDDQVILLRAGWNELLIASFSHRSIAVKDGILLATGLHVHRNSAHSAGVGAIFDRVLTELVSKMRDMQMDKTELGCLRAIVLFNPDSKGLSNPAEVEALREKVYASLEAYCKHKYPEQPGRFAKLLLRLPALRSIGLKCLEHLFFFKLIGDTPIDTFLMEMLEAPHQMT
How it was run: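 8 h compound exposure, HEK293T; Nurr1/RXRα fragment complementation; fluorescence intensity; positive fitting direction vs DMSO baseline.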

[14] = target: Retinoic acid receptor RXR-alpha (Homo sapiens) (UniProt P19793); experiment: OT_NURR1_NURR1RXRa_1440: Odyssey Thera (OT) 24-hour HEK293T Protein Complementation Assay for Nurr1/retinoid X receptor (RXR) (AID 2283386)
How it was run: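 Interaction of Nurr1 with RXRα brings fused reporter fragments together in human HEK293T cells, restoring a functional reporter. Fluorescence intensity is measured 24 h after chemical treatment, and values are analysed in the positive direction against DMSO.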

[15] = ACEA_AR_agonist_AUC_viability: ACEA Biosciences xCELLigence Real-Time Cell Analysis on Androgen Receptor Agonism for Viability (AID 2283775)
How it was run: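 Real-time impedance tracking of 22Rv1 growth, readings every 5 min for 5 h then hourly; area-under-curve viability endpoint at 80 hours, relative to DMSO. Compounds at eight concentrations, 1:4 steps, top 100 uM, n = 2.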

[16] = target: Retinoic acid receptor alpha (Homo sapiens) (UniProt P10276); experiment: ATG_DR5_RAR_CIS: Attagene CIS-FACTORIAL HepG2 Assay for human Retinoic Acid Receptor Alpha (RARE), DR5 submotif (AID 2282934; active = hit-call score of the fitted dose curve at least 0.9, where 1 is the maximum; inactive = score below 0.9); conditions: HepG2 Attagene cis-factorial RARE DR5 reporter, mRNA; actives raise or lower the signal
Retinoic acid receptor alpha (Homo sapiens), sequence (P10276 whole entry, looked up): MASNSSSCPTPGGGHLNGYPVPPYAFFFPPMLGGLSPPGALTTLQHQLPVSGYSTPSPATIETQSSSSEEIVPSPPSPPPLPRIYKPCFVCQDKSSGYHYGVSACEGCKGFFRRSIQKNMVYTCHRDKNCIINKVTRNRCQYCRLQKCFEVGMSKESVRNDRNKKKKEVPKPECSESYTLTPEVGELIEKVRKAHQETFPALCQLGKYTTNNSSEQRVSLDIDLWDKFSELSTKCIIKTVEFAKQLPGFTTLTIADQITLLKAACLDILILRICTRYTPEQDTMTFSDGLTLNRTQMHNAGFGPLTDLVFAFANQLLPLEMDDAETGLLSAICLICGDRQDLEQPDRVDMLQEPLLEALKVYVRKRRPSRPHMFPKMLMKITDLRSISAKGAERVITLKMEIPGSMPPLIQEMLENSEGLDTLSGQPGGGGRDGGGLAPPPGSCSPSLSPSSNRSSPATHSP
How it was run: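 HepG2 cells transiently transfected with multiplexed reporter units under cis (DR5 RARE) promoters, so endogenous transcription factor activity is measured. After 24 h compound exposure, reporter mRNA is quantified by RT-PCR with fluorescent labelling and capillary electrophoresis; bidirectional fitting versus DMSO.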

[17] = target: human Retinoic Acid Receptor gamma (RARg), RARG (gene 5916) (UniProt P13631); experiment: ATG_RARg_TRANS: Attagene TRANS-FACTORIAL HepG2 Assay for human Retinoic Acid Receptor gamma (RARg) (AID 2283009)
human Retinoic Acid Receptor gamma (RARg), RARG (gene 5916), sequence (P13631 whole entry, looked up): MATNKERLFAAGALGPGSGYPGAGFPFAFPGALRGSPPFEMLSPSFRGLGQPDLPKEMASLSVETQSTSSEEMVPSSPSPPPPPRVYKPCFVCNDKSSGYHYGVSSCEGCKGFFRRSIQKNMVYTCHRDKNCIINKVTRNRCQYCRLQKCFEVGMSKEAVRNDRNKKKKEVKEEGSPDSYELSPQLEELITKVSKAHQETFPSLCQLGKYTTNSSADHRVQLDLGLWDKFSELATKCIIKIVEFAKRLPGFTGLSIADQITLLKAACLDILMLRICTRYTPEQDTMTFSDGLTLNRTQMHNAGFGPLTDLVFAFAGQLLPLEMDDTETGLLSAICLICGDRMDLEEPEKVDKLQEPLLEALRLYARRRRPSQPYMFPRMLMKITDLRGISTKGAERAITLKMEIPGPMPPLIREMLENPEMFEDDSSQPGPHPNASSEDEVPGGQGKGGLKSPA
How it was run: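 Transient transfection of HepG2 with multi-reporter constructs, then 24 h chemical treatment. Total RNA isolated, reverse-transcribed, PCR-amplified, fluorescently labelled and resolved by capillary electrophoresis; activity scored as mRNA induction versus DMSO.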

[18] = ATG_PPRE_CIS: Attagene CIS-FACTORIAL HepG2 Assay for human Peroxisome Proliferator-activated Response Element (PPRE) (AID 2282958; active = hit-call score of the fitted dose curve at least 0.9, where 1 is the maximum; inactive = score below 0.9); conditions: HepG2 PPRE cis-element reporter, Attagene transcription factor profiling; actives raise or lower the signal
How it was run: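 Endogenous PPRE-driven transcription is measured in HepG2 cells carrying transfected multi-reporter constructs. Reporter transcripts are quantified by RT-PCR, HpaI digestion and capillary electrophoresis 24 h after dosing. DMSO baseline, bidirectional fit.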

[19] = target: human Matrix Metalloproteinase-9 (MMP9), MMP9 (gene 4318) (UniProt P14780); experiment: NVS_ENZ_hMMP9: NovaScreen (NVS) Enzymatic Assay for human Matrix Metalloproteinase-9 (MMP9) (AID 2283190);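 also: cell-free recombinant MMP9 protease activity read by fluorescent substrate signal; active means inhibition seen as loss of fluorescence signal versus DMSO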
human Matrix Metalloproteinase-9 (MMP9), MMP9 (gene 4318), sequence (P14780 whole entry, looked up): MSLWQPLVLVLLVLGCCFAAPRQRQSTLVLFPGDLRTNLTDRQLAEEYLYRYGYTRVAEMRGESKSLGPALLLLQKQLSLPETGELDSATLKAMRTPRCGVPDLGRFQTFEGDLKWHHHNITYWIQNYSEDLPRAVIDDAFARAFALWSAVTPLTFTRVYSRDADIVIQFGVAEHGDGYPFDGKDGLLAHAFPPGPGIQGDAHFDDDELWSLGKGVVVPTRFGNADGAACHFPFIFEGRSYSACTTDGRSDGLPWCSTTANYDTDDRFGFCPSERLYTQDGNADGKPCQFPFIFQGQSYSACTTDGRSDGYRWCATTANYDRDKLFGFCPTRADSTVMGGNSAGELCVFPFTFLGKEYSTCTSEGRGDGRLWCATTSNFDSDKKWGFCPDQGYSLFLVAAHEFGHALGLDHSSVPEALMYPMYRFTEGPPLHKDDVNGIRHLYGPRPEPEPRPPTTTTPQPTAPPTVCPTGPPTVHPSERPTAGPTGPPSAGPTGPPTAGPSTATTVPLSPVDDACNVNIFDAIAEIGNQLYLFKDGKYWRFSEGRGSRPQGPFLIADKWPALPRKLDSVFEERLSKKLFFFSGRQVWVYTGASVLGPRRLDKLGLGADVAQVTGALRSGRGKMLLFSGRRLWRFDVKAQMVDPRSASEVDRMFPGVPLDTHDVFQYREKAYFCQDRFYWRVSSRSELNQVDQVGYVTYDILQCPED
How it was run: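 Inhibition was scored as loss of fluorescence signal against DMSO controls. The recombinant protease was exposed to chemicals for 1 hour before reading; initial testing used 25 uM in duplicate.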

[20] = system: Sodium/Iodide Symporter (NIS), SLC5A5 (gene 6528); experiment: CPHEA_Stoker_NIS_Inhibition_RAIU: CPHEA's Radioactive Iodide Uptake (RAIU) Assay for Sodium/Iodide Symporter (NIS) Inhibition, Stoker and Laws Labs (AID 2283841)
How it was run: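 Iodide uptake through human NIS is measured in an engineered HEK293T line. Cells take up 125I (329pM final) for 2 hours at room temperature alongside chemicals at 0.001–100uM. Retained radioactivity is counted, and the signal is expressed against DMSO controls.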

Q: Which results are given for `CC1=NN(c2cc(Cl)c(S(=O)(=O)O)cc2Cl)C(=O)C1N=Nc1ccc(S(=O)(=O)O)cc1` (stereo not given)?
A: outcome [1]: inactive; outcome [2]: inactive; outcome [3]: inactive; outcome [4]: inactive; outcome [5]: inactive; outcome [6]: inactive; AC50 [7]: 39.4 µM (active); AC50 [8]: 18.8 µM (active)

Q: Which results are given for `CC(=[OH+])/C=C(/C)[O-].CC(=[OH+])/C=C(/C)[O-].CC(=[OH+])/C=C(/C)[O-].[Al]`?
A: outcome [9]: inactive; AC50 [10]: 7.03 µM (active)

Q: With `O=C(O)/C=C\C(=O)O` as the molecule, how does the outcome [11] read?
A: Its outcome is “inactive”.

Q: What about the outcome [12] of the same molecule?
A: The outcome was “inactive”.

Q: And the outcome [13]?
A: The outcome was “inactive”.

Q: And the outcome [14]?
A: The outcome was “inactive”.

Q: What about the outcome [15] of the same molecule?
A: Its outcome is “inactive”.

Q: For `Clc1ccccn1`, which outcome [16] is on record?
A: Its outcome is “inactive”.

Q: What about the outcome [17] of the same molecule?
A: Its outcome is “inactive”.

Q: For `CCCc1c(OCCCCc2nn[nH]n2)ccc(C(C)=O)c1O`, which AC50 [18] is on record?
A: The AC50 was 2.26 µM (active).

Q: With `CCO[Si](OCC)(OCC)c1ccccc1` as the molecule, how does the AC50 [19] read?
A: Its AC50 is 1.37 µM (active).

Q: With `OC(C(F)(F)F)(C(F)(F)F)C(O)(C(F)(F)F)C(F)(F)F` as the molecule, how does the outcome [20] read?
A: Its outcome is “inactive”.
